Measured values published in the supplement of paper PMC12067926.

Tests used:
Experiment in all cases: relative growth (AUC of 72 h growth curve relative to DMSO control, dAUC) (ratio); higher = more growth (less inhibition), active = hit call of the paper
Conditions in all cases: 20 µM;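 active = growth AUC significantly below the DMSO wells by Dunnett test; inactive = the rest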
[1] = compound: C=CCOC(Cn1ccnc1)c1ccc(Cl)cc1Cl
Summary of the method: (§1)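 Growth was followed as A600, read hourly for 72 h on a plate reader after brief shaking. Isolates from Icelandic stream sediments and Silwood Park soil, and whole sediment communities, were first grown to carrying capacity in Luria–Bertani medium and then diluted 1:100 into 96-well plates with each chemical at 20 µM (1% DMSO). Relative growth (dAUC) is the spline-integrated area under the curve scaled to the mean of the DMSO controls, and the values are averages of three biological replicates.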

[2] = compound: CC(=O)CC(c1ccccc1)c1c(O)c2ccccc2oc1=O
Summary of the method: as §1

[3] = compound: CC1COc2ccccc2N1C(=O)C(Cl)Cl
Summary of the method: as §1

[4] = compound: CCCCC(CC)CN1C(=O)[C@@H]2[C@H](C1=O)[C@@H]1C=C[C@H]2C1 (mixture of isomers)
Summary of the method: as §1

[5] = compound: CCCCCCCCc1c(CC)nc2ncnn2c1N
Summary of the method: as §1

[6] = compound: CCCCOCCOCCOCc1cc2c(cc1CCC)OCO2
Summary of the method: as §1

[7] = compound: CCCOC(=O)NCCCN(C)C
Summary of the method: as §1

[8] = compound: COC(=O)c1csc(C)c1S(=O)(=O)NC(=O)n1nc(OC)n(C)c1=O
Summary of the method: as §1

[9] = compound: Cc1ccc(C(C)NC(=O)[C@@H](NC(=O)OC(C)C)C(C)C)cc1
Summary of the method: as §1

[10] = compound: Cc1nn(C)c(Oc2ccccc2)c1/C=N/OCc1ccc(C(=O)OC(C)(C)C)cc1
Summary of the method: as §1

[11] = compound: Cn1cc(C(=O)Nc2ccc(F)cc2-c2ccc(Cl)c(Cl)c2)c(C(F)F)n1
Summary of the method: as §1

[12] = compound: Cn1cc(C(=O)Nc2ccccc2-c2cc(F)c(F)c(F)c2)c(C(F)F)n1
Summary of the method: as §1

[13] = compound: O=C(NCc1ncc(C(F)(F)F)cc1Cl)c1c(Cl)cccc1Cl
Summary of the method: as §1

[14] = compound: Oc1c(Cl)cc(Cl)c(Cl)c1Cc1c(O)c(Cl)cc(Cl)c1Cl
Summary of the method: as §1

[15] = compound: S=C([S-])NCCNC(=S)[S-].S=C([S-])NCCNC(=S)[S-].[Mn+2].[Zn+2]
Summary of the method: as §1

[16] = compound: c1ccc2[nH]c(-c3cscn3)nc2c1
Summary of the method: as §1

Measured: relative growth

Serratia 1 (Serratia sp. 2015-2462-01)
active: [14] 0.00199
inactive: [1] 0.919 | [2] 0.952 | [3] 0.946 | [4] 0.932 | [5] 0.971 | [6] 0.954 | [7] 0.979 | [8] 0.99 | [9] 0.955 | [10] 0.973 | [11] 0.949 | [12] 1.02 | [13] 0.994 | [15] 1.06 | [16] 0.982

Hymenobacter 1 (Hymenobacter glaciei)
active: [14] 0.00356
inactive: [1] 0.768 | [2] 1.08 | [3] 0.952 | [4] 0.932 | [5] 1.05 | [6] 0.845 | [7] 1.07 | [8] 1.08 | [9] 0.999 | [10] 1.06 | [11] 0.927 | [12] 0.91 | [13] 1 | [15] 0.998 | [16] 0.917

Community 7
inactive: [1] 0.922 | [2] 1.03 | [3] 0.994 | [4] 0.872 | [5] 1.03 | [6] 1.04 | [7] 1.12 | [8] 1.02 | [9] 1.08 | [10] 1 | [11] 1.06 | [12] 1.05 | [13] 1.07 | [14] 0.468 | [15] 1.12 | [16] 1.03

Arthrobacter 2 (Arthrobacter humicola)
inactive: [2] 0.972 | [3] 0.871 | [4] 0.869 | [5] 0.929 | [7] 1.07 | [8] 1 | [9] 0.87 | [10] 0.771 | [11] 0.627 | [12] 0.983 | [13] 0.96 | [15] 0.932 | [16] 1.19
active: [1] 0.195 | [6] 0.384 | [14] 0.00995

Oryzobacter 1 (Oryzobacter terrae)
1.27: [4]
inactive: [2] 1.04 | [3] 1.15 | [5] 1.07 | [6] 1.18 | [7] 1.02 | [8] 1.13 | [9] 1.09 | [10] 1.17 | [11] 1.12 | [12] 0.91 | [13] 1.06 | [15] 0.909 | [16] 1.15
active: [1] 0.0303 | [14] 0.00191

Pseudomonas 3 (Pseudomonas mandelii)
active: [14] 0.00168
inactive: [1] 1.01 | [2] 1.06 | [3] 1.07 | [4] 1.05 | [5] 0.984 | [6] 1.04 | [7] 1.04 | [8] 1.04 | [9] 1.08 | [10] 1.09 | [11] 1.03 | [12] 1 | [13] 0.984 | [15] 0.907 | [16] 0.96

Aeromonas 3 (Aeromonas popoffii)
active: [14] 0.00174
inactive: [1] 0.933 | [2] 0.992 | [3] 0.988 | [4] 0.988 | [5] 1 | [6] 1.04 | [7] 1.02 | [8] 1.03 | [9] 1.03 | [10] 1.01 | [11] 0.999 | [12] 1.04 | [13] 1.04 | [15] 1.11 | [16] 1.04

Carnobacterium 1 (Carnobacterium gallinarum)
inactive: [1] 0.879 | [2] 0.827 | [3] 0.955 | [4] 0.823 | [5] 1.13 | [6] 0.363 | [7] 0.986 | [8] 1.17 | [9] 1.01 | [10] 0.951 | [11] 0.779 | [12] 1 | [13] 1.16 | [15] 0.913 | [16] 0.908
active: [14] 0.00936

Pseudomonas 6 (Pseudomonas sp.)
active: [14] 0.0758
inactive: [1] 0.901 | [2] 1.13 | [3] 1.09 | [4] 1.1 | [5] 0.937 | [6] 1.14 | [7] 0.948 | [8] 1.09 | [9] 1.12 | [10] 1.09 | [11] 0.974 | [12] 1.04 | [13] 1.05 | [15] 0.926 | [16] 0.884

Community 8
inactive: [1] 0.913 | [2] 1.03 | [3] 1.03 | [4] 0.989 | [5] 1.07 | [6] 0.957 | [7] 1.03 | [8] 1.01 | [9] 0.972 | [10] 1.01 | [11] 0.943 | [12] 1.04 | [13] 1.02 | [14] 0.806 | [15] 1.13 | [16] 0.998

Flavobacterium 1 (Flavobacterium glaciei)
active: [1] 0.25 | [14] 0.0158
inactive: [2] 1.03 | [3] 1.04 | [4] 1.05 | [5] 0.922 | [6] 0.986 | [7] 1.02 | [8] 0.979 | [9] 0.922 | [10] 0.849 | [11] 0.793 | [12] 1.05 | [13] 0.965 | [15] 0.895 | [16] 0.915

Neobacillus 1 (Neobacillus soli)
active: [14] 0.507
inactive: [1] 0.996 | [2] 0.98 | [3] 0.978 | [4] 0.974 | [5] 0.944 | [6] 1.04 | [7] 1.01 | [8] 1.07 | [9] 0.946 | [10] 0.942 | [11] 0.848 | [12] 1.02 | [13] 1 | [15] 1.06 | [16] 0.976

Paenibacillus 1 (Paenibacillus castaneae)
inactive: [2] 0.878 | [3] 0.947 | [4] 0.923 | [5] 0.906 | [6] 1 | [7] 1.08 | [8] 1.03 | [9] 0.947 | [10] 0.866 | [11] 0.835 | [12] 1.01 | [13] 1.04 | [15] 0.978 | [16] 0.987
active: [1] 0.0487 | [14] 0.0147

Pseudomonas 2 (Pseudomonas vancouverensis)
inactive: [1] 0.914 | [2] 1 | [3] 0.989 | [4] 1.01 | [5] 0.969 | [6] 0.974 | [7] 0.987 | [8] 1.02 | [9] 0.996 | [10] 1.11 | [11] 0.967 | [12] 1.01 | [13] 0.98 | [15] 0.947 | [16] 0.959
active: [14] 0.0738

Community 9
inactive: [1] 0.764 | [2] 0.985 | [3] 1.02 | [4] 0.846 | [5] 1.02 | [6] 0.906 | [7] 1 | [8] 1.1 | [9] 0.905 | [10] 0.906 | [11] 0.839 | [12] 1.05 | [13] 1.03 | [15] 1.03 | [16] 0.911
active: [14] 0.306

Sphingomonas 2 (Sphingomonas sp.)
inactive: [1] 0.991 | [2] 1.2 | [3] 1.09 | [4] 1.07 | [5] 1.13 | [6] 0.821 | [7] 0.956 | [8] 1.14 | [9] 1.08 | [10] 1.14 | [12] 1.02 | [13] 1.09 | [15] 0.975 | [16] 1.02
active: [11] 0.555 | [14] 0.0196
